Measured values as given in paper PMC7862700, “An all-to-all approach to the identification of sequence-specific readers for epigenetic DNA modifications on cytosine”.

Tests used:
Assay in all cases: DAPPL (digital affinity profiling via proximity ligation, sequencing); 10 mM Tris-HCl pH 7.5, 50 mM NaCl, 1 mM DTT, 4% glycerol, room temperature, 30 min; GST-TFs on glutathione beads, 16-mer random dsDNA library, 0.1% formaldehyde crosslink after washing; high values mean tight binding
FLI1 = molecular target: T1, FLI1 (Homo sapiens, UniProt Q01543 1-452); details: protein: recombinant; tags: N-terminal GST; dsDNA, one strand shown
T1 sequence: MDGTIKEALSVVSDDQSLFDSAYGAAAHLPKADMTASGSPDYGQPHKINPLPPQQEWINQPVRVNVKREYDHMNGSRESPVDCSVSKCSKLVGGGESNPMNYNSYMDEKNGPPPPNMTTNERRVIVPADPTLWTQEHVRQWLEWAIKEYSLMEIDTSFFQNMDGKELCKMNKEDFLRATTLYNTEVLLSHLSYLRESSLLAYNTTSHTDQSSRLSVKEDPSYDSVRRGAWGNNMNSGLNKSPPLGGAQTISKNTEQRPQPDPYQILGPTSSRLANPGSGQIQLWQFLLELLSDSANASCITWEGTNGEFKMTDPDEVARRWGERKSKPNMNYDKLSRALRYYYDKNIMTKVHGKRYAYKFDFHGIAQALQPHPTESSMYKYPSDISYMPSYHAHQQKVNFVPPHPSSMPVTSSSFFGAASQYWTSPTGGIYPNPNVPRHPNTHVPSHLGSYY
Method in brief: (§1)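 Yeast served to express human transcription factors as GST fusions, which were then captured on glutathione beads and labelled with DNA barcodes. Pooled with a tag-only sample, they were incubated with 200 nmole of a 16-mer random double-stranded DNA library for 30 min at room temperature in Tris/NaCl/DTT/glycerol buffer, washed, crosslinked with 0.1% formaldehyde, ligated by proximity, amplified by PCR and sequenced. Dividing each hexamer's read frequency for a factor by its frequency for the tag-only sample gives the binding signal.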

ELK1 = molecular target: T2, ELK1 (Homo sapiens, UniProt P19419 1-428); details: protein: recombinant; tags: N-terminal GST; dsDNA, one strand shown
T2 sequence: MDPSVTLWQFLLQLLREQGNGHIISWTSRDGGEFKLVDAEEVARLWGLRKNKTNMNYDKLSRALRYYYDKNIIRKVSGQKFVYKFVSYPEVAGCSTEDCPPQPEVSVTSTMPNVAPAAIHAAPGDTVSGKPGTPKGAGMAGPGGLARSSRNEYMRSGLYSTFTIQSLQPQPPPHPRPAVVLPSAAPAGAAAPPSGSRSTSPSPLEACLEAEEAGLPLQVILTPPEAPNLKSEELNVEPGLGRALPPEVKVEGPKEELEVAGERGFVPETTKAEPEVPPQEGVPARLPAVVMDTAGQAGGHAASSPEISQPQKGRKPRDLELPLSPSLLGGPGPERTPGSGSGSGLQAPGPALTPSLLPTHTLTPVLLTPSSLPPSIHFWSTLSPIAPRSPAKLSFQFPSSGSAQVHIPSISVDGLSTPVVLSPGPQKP
Method in brief: as §1

GABPA = molecular target: T3, GABPA (Homo sapiens, UniProt Q06546 1-454); details: protein: recombinant; tags: N-terminal GST; dsDNA, one strand shown
T3 sequence: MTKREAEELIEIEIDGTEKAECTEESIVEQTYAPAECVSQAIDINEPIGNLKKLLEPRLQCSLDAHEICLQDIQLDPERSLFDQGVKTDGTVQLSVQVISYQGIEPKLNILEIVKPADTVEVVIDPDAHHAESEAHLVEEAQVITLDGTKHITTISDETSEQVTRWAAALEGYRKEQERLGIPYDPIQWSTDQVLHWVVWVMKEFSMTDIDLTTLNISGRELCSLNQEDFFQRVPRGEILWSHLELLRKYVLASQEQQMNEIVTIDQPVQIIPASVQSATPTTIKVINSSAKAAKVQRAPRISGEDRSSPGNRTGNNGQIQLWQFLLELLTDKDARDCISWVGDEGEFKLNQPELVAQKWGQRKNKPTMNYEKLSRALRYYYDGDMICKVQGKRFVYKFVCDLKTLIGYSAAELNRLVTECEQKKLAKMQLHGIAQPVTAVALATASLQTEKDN
Method in brief: as §1

ERG = molecular target: T4, ERG (Homo sapiens, UniProt P11308 1-479); details: protein: recombinant; tags: N-terminal GST; dsDNA, one strand shown
T4 sequence: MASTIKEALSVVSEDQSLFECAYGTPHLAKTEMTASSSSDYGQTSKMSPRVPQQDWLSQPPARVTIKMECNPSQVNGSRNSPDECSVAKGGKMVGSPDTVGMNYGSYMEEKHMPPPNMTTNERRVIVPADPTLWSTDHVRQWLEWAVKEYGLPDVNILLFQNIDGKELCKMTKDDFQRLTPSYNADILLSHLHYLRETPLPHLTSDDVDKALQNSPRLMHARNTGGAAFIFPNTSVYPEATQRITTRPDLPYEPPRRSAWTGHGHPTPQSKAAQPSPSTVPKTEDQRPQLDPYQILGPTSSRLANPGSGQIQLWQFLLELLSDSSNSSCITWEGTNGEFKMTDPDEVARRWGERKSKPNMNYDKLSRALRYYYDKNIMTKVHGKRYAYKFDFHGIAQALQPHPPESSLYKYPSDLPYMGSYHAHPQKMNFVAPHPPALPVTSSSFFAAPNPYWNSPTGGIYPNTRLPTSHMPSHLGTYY
Method in brief: as §1

ELF1 = ELF1 (Homo sapiens, UniProt P32519 1-619); details: protein: recombinant; tags: N-terminal GST; dsDNA, one strand shown
Method in brief: as §1

EHF = molecular target: T5, EHF (Homo sapiens, UniProt Q9NZC4 1-300); details: protein: recombinant; tags: N-terminal GST; dsDNA, one strand shown
T5 sequence: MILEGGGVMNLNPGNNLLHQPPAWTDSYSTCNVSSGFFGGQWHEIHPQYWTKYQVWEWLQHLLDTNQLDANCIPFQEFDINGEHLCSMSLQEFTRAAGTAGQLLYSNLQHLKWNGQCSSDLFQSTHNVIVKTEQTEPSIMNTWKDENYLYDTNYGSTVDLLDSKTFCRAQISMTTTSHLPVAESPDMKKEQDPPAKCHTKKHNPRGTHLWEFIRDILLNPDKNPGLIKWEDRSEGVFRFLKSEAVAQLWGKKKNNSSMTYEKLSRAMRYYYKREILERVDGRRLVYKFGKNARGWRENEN
Method in brief: as §1

SPI1 = SPI1 (Homo sapiens, UniProt P17947 1-270); details: protein: recombinant; tags: N-terminal GST; dsDNA, one strand shown
Method in brief: as §1

SPIB = SPIB (Homo sapiens, UniProt Q01892 1-262); details: protein: recombinant; tags: N-terminal GST; dsDNA, one strand shown
Method in brief: as §1

ELK3 = molecular target: T6, ELK3 (Homo sapiens, UniProt P41970 1-407); details: protein: recombinant; tags: N-terminal GST; dsDNA, one strand shown
T6 sequence: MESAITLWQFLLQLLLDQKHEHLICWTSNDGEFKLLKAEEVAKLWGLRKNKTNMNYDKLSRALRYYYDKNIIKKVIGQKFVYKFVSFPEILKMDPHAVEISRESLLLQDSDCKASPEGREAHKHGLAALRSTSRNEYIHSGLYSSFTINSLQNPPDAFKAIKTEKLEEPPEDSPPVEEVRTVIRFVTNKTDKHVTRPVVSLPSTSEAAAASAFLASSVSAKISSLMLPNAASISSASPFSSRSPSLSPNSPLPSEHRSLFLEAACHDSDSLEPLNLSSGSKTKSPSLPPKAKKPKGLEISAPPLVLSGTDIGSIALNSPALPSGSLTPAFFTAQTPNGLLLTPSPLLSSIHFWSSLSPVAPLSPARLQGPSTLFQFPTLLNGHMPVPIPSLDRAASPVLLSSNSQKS
Method in brief: as §1

FEV = molecular target: T7, FEV (Homo sapiens, UniProt Q99581 1-238); details: protein: recombinant; tags: N-terminal GST; dsDNA, one strand shown
T7 sequence: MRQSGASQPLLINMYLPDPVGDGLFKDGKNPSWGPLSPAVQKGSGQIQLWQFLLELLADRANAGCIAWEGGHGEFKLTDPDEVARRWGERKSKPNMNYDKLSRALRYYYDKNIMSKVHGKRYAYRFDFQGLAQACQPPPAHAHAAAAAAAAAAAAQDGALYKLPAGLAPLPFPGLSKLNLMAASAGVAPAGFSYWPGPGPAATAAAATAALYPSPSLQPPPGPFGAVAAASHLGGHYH
Method in brief: as §1

ETV5 = ETV5 (Homo sapiens, UniProt P41161 1-510); details: protein: recombinant; tags: N-terminal GST; dsDNA, one strand shown
Method in brief: as §1

HSF1 = HSF1 (Homo sapiens, UniProt Q00613 1-529); details: protein: recombinant; tags: N-terminal GST; chain copies: 3; dsDNA, one strand shown
Method in brief: as §1

SPIC = molecular target: T8, SPIC (Homo sapiens, UniProt Q8N5J4 1-248); details: protein: recombinant; tags: N-terminal GST; dsDNA, one strand shown
T8 sequence: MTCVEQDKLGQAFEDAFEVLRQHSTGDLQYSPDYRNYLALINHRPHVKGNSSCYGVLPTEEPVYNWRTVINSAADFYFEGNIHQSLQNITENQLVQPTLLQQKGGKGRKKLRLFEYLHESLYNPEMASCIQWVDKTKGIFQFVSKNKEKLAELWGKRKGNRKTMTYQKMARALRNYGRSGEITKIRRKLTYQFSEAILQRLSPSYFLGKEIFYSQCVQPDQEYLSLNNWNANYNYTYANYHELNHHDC
Method in brief: as §1

ELF4 = ELF4 (Homo sapiens, UniProt Q99607 1-663); details: protein: recombinant; tags: N-terminal GST; dsDNA, one strand shown
Method in brief: as §1

ELK4 = molecular target: T9, ELK4 (Homo sapiens, UniProt P28324-2 1-405); details: protein: recombinant; tags: N-terminal GST; dsDNA, one strand shown
T9 sequence: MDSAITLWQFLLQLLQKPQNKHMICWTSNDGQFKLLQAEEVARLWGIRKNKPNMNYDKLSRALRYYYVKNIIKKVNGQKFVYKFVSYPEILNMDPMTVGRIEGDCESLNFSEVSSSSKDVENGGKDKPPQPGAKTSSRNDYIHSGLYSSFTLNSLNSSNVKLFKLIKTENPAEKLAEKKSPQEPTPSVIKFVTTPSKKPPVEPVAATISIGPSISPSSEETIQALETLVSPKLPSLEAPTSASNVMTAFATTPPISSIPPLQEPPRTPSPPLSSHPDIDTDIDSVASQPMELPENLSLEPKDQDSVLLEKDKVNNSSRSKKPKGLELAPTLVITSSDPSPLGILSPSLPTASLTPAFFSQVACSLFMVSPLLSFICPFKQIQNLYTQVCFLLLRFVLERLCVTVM
Method in brief: as §1

ETV2 = molecular target: T10, ETV2 (Homo sapiens, UniProt O00321 1-342); details: protein: recombinant; tags: N-terminal GST; dsDNA, one strand shown
T10 sequence: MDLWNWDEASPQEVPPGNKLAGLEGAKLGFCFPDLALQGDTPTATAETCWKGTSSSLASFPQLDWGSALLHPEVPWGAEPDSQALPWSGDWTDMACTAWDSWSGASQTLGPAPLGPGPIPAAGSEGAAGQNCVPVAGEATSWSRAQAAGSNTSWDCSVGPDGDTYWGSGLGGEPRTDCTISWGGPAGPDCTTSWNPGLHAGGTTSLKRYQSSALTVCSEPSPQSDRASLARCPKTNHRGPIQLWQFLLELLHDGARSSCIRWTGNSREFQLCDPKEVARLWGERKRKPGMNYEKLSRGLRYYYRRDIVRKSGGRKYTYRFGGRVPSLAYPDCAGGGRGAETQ
Method in brief: as §1

ELF3 = molecular target: T11, ELF3 (Homo sapiens, UniProt P78545 1-371); details: protein: recombinant; tags: N-terminal GST; dsDNA, one strand shown
T11 sequence: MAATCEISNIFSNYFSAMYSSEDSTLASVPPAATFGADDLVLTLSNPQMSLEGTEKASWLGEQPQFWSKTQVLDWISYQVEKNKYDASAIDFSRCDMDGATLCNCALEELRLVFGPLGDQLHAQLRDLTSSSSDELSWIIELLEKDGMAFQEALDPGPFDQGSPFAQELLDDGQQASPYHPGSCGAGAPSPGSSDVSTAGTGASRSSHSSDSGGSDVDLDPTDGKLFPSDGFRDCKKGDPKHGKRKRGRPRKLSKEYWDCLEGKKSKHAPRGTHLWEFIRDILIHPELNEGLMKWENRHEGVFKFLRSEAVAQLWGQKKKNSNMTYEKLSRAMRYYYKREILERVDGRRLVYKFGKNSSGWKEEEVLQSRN
Method in brief: as §1

CRX = CRX (Homo sapiens, UniProt O43186 1-299); details: protein: recombinant; tags: N-terminal GST; dsDNA, one strand shown
Method in brief: as §1

ETV1 = ETV1 (Homo sapiens, UniProt P50549 1-477); details: protein: recombinant; tags: N-terminal GST; dsDNA, one strand shown
Method in brief: as §1

Chain of CRX (O43186 whole entry): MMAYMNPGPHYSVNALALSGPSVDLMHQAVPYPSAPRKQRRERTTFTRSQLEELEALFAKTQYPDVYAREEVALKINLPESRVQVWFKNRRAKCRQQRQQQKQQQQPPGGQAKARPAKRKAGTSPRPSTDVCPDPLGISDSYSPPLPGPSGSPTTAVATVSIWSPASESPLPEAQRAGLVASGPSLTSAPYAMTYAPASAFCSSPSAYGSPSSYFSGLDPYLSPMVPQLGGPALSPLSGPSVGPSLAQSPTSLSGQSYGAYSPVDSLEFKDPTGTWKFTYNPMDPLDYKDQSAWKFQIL
Chain of ELF4 (Q99607 whole entry): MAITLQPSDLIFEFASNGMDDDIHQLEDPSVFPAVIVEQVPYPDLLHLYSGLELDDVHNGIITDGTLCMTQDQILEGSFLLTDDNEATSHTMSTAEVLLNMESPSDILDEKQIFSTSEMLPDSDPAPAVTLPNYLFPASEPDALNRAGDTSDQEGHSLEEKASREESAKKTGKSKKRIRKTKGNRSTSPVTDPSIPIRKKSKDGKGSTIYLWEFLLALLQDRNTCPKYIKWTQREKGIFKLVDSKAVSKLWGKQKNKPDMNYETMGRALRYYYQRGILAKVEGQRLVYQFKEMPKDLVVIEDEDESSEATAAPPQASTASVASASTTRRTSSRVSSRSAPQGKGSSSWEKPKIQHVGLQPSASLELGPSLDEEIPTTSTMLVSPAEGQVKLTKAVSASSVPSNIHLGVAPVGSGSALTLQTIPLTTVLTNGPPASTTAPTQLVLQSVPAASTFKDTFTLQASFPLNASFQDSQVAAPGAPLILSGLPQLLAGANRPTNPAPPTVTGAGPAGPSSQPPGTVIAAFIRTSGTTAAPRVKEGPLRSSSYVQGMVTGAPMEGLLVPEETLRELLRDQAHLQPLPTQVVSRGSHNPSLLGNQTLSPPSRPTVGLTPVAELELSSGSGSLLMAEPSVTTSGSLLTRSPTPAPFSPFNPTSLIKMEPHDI
Chain of ETV5 (P41161 whole entry): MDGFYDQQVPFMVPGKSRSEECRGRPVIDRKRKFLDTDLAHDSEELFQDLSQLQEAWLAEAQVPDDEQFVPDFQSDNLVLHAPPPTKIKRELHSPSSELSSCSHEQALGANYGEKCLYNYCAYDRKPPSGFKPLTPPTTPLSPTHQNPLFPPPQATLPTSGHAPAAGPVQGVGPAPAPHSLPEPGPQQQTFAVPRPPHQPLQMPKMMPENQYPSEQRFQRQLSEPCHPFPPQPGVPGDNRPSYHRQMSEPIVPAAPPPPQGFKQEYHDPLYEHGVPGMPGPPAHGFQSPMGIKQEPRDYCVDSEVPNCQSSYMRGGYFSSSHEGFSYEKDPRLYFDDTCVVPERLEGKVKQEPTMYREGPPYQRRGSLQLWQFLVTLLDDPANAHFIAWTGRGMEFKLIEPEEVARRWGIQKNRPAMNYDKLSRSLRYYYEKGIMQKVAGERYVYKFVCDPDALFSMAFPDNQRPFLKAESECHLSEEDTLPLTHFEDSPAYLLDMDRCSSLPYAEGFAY
Chain of ETV1 (P50549 whole entry): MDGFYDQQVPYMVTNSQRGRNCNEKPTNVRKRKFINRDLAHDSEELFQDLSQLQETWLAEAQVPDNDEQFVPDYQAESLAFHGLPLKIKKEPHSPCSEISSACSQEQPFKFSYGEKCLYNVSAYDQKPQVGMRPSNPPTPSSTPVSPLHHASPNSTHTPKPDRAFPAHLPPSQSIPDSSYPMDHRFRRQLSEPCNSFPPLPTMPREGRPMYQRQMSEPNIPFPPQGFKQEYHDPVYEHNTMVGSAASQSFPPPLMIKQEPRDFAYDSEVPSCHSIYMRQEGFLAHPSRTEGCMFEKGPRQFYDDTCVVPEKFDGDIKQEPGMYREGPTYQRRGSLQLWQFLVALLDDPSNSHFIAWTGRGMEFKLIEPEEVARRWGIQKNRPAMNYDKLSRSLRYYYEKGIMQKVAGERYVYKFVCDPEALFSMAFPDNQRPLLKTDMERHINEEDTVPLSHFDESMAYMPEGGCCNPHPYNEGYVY
Chain of SPIB (Q01892 whole entry): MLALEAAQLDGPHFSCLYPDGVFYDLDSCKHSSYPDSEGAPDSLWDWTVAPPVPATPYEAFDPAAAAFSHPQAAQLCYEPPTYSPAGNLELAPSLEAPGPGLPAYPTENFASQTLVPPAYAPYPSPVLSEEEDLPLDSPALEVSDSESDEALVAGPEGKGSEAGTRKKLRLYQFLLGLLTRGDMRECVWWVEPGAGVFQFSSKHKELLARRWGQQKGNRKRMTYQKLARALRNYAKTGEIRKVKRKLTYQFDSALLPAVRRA
Chain of ELF1 (P32519 whole entry): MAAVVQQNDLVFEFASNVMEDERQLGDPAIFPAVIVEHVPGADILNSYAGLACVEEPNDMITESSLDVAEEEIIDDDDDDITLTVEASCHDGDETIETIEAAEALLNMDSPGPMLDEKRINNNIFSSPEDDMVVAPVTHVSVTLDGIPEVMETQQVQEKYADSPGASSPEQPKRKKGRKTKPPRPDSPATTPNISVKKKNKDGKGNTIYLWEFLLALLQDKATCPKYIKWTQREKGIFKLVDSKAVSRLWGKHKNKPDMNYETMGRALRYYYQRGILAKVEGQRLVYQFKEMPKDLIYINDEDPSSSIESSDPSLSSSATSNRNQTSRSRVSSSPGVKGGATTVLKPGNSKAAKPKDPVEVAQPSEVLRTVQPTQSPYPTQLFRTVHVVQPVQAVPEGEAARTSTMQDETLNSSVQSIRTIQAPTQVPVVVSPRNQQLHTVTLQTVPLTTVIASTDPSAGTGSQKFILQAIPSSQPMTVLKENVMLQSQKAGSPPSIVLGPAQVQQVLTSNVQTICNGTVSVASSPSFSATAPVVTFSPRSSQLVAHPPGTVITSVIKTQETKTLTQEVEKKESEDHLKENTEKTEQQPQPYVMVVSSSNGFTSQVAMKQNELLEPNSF
Chain of HSF1 (Q00613 whole entry): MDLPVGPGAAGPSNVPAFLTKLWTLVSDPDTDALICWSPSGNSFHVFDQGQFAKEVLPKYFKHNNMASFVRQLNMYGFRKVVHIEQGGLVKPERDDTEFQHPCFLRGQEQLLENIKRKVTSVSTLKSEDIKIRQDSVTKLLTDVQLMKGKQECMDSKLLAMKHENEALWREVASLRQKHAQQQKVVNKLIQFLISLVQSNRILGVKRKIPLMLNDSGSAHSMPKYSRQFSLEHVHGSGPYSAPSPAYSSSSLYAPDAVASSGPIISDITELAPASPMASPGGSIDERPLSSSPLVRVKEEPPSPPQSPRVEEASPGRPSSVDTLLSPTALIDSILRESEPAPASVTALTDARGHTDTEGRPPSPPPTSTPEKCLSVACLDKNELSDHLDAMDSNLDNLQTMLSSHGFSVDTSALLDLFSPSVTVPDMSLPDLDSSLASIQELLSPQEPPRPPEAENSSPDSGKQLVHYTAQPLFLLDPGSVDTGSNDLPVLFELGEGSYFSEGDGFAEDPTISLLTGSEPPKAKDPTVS

TCTGCC
binding signal (FLI1): 1.49 fold enrichment (6-mer frequency, TF over GST control) | binding signal (ELK1): 1.36 fold enrichment (6-mer frequency, TF over GST control) | binding signal (GABPA): 1.51 fold enrichment (6-mer frequency, TF over GST control) | binding signal (ERG): 1.49 fold enrichment (6-mer frequency, TF over GST control) | binding signal (ELF1): 1.54 fold enrichment (6-mer frequency, TF over GST control) | binding signal (EHF): 1.37 fold enrichment (6-mer frequency, TF over GST control) | binding signal (SPI1): 1.37 fold enrichment (6-mer frequency, TF over GST control) | binding signal (SPIB): 1.32 fold enrichment (6-mer frequency, TF over GST control) | binding signal (ELK3): 1.18 fold enrichment (6-mer frequency, TF over GST control) | binding signal (FEV): 1.38 fold enrichment (6-mer frequency, TF over GST control) | binding signal (ETV5): 1.27 fold enrichment (6-mer frequency, TF over GST control) | binding signal (HSF1): 1.35 fold enrichment (6-mer frequency, TF over GST control) | binding signal (SPIC): 1.31 fold enrichment (6-mer frequency, TF over GST control) | binding signal (ELF4): 1.53 fold enrichment (6-mer frequency, TF over GST control) | binding signal (ELK4): 1.59 fold enrichment (6-mer frequency, TF over GST control) | binding signal (ETV2): 1.24 fold enrichment (6-mer frequency, TF over GST control) | binding signal (ELF3): 1.28 fold enrichment (6-mer frequency, TF over GST control) | binding signal (CRX): 1.21 fold enrichment (6-mer frequency, TF over GST control) | binding signal (ETV1): 1.36 fold enrichment (6-mer frequency, TF over GST control)
